# ALOX12 inh = blocks human arachidonate 12S-lipoxygenase | P18054 | purified 12hLO, xylenol orange hydroperoxide absorbance | Potency, µM (highest dose often 108 µM), for the others: at the top dose activity change, negative = inhibition, usual class: inhibitors | 1.1% of 580,000 active | AID 1671190; also: potency is read from the fitted curve at half-maximal effect
# Target sequence (P18054 whole entry, looked up): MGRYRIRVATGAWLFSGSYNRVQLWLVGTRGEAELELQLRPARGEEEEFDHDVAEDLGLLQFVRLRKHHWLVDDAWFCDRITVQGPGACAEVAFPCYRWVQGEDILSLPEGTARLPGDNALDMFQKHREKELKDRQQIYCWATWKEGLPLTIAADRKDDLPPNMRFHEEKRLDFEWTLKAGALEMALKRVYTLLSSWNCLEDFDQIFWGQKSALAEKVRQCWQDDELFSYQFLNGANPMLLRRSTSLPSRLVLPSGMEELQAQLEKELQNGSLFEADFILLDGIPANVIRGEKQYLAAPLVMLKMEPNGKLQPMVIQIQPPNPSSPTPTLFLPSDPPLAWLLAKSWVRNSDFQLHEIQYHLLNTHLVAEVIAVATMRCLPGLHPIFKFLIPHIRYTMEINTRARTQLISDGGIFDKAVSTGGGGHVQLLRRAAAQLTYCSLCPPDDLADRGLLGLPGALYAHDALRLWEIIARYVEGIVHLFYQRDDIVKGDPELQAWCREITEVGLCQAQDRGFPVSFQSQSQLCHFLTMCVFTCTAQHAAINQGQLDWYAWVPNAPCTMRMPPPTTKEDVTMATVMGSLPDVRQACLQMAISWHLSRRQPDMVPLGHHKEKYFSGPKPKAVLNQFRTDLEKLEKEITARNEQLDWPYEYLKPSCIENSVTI
#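 Hydroperoxide product was detected by ferrous iron/xylenol orange as the 573 to 405 nm absorbance ratio. Arachidonic acid at 40 uM (final) was turned over for 30 min at room temperature by 150 nM human 12hLO, pH 7.0 Hepes buffer, after 15 min compound preincubation.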
# HT1080-NT tox = kills 2HG-producing HT-1080-NT fibrosarcoma cells; HT-1080-NT fibrosarcoma viability, CellTiter-Glo ATP luminescence, 48 h; AID 686970; Potency, µM (top dose mostly 46.1 µM), for the others: at the top dose activity, negative = less viability, most hits filed as cytotoxic; 1.6% of 360,000 active;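 also: NT is the 2HG producing partner of a matched IDH1 knockdown line; potency is read from the fitted curve at half-maximal effect; 0% = DMSO-treated cells and -100% = media-only wells without cells; nearly all actives have a fitted effect of over 55% in size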
#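 750 cells/well, RPMI + 5% FBS; 2 h settle, compound pin-transfer, 48 h at 37 degrees C. CellTiter-Glo 10 min RT, luminescence. Normalized to DMSO and media-only wells.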
# IL-1B inflam inh = inflammasome signaling inhibition, IL-1 beta readout; activity change, % at 57.5 µM; 4.7% of 360,000 active; THP-1 LPS/ATP IL-1B secretion, AlphaLISA, 16 h; hits give low values; in the data active = activity change below about -50%; inconclusive = mostly about -30% to -49%
#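 THP-1 cells pretreated 1 hr with compounds (up to 57.5 uM final), then stimulated with LPS (250 ng/mL final) plus ATP (1.25 mM final); secreted IL-1B measured by AlphaLISA after 16 hr, decreased signal indicating inhibition.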
# HT1080 IDH1KD tx = kills HT-1080 cells with IDH1 knockdown | HT-1080 IDH1 knockdown viability, ATP luminescence, 48 h | 2% of 360,000 active | Potency, µM (doses to about 46.1 µM), for the others: top-dose activity, negative = toxicity, usual class: cytotoxic;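 also: potency is read from the fitted curve at half-maximal effect; 0% = DMSO wells and -100% = cell-free medium wells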
#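 HT-1080-IDH1KD cells (IDH1 knocked down), 750/well in RPMI with 5% FBS, treated with compound 48 h at 37 degrees C. Viability by CellTiter-Glo luminescence, normalised to DMSO and no-cell wells; concentration-response curves classed.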
# TDP1 cell CPT = DT40-hTDP1 cell growth loss with CPT; Potency, µM (titrated, usually from 46.2 µM), for inactives: top-dose activity change, negative = growth inhibition, most hits filed as inhibitors; chicken DT40 Tdp1-/-;hTDP1 cells + 20 nM CPT, ATP luminescence, 48 h; AID 686979; 12% of 420,000 active; also: potency is read from the fitted curve at half-maximal effect; nearly all actives have a fitted effect of over 55% in size
#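 Chicken DT40 Tdp1-/- cells complemented with human TDP1, 400 cells/well, exposed to compounds plus 20 nM camptothecin for at least 48 h at 37 C; viability read as ATP content by CellTiter-Glo luminescence.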
# TDP1 cell noCPT = qHTS for Inhibitors of human tyrosyl-DNA phosphodiesterase 1 (TDP1): qHTS in cells in absence of CPT; DT40 Tdp1-/- hTDP1 cells, no CPT, ATP luminescence, 48 h; Potency, µM (top dose mostly 46.2 µM), for inactives: at the highest dose activity change, negative = growth inhibition, most hits filed as inhibitors; 15% of 420,000 active; AID 686978, 2013; also: potency is read from the fitted curve at half-maximal effect; nearly all actives have a fitted effect of over 55% in size
#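 Chicken DT40 Tdp1-/- cells stably complemented with human TDP1 were seeded at 400 cells/well with DMSO in place of 20 nM camptothecin. After compound pinning, cells grew at least 48 hr at 37 °C; viability read by CellTiter-Glo luminescence.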
# The depositor's hits bear a star; ? = inconclusive; . = no result given; [ ] = dose if it differs, or a comment. This excerpt belongs to a sample that is enriched for hits. Unless noted, calls follow the shape of the dose curve; as a rule, active = well fitted curve in the direction sought with a large enough effect; inconclusive = small, poorly fitted or top-dose-only effect, or another doubt; inactive = no such curve, though single readings can be large; an effect the other way counts as inactive or inconclusive. Unless noted, % is scaled to controls: 0 for no effect and ±100 for the full control effect.
SMILES,ALOX12 inh,HT1080-NT tox,IL-1B inflam inh,HT1080 IDH1KD tx,TDP1 cell CPT,TDP1 cell noCPT
CCOc1ccccc1NC(=O)CSc1ccc2nc(-c3ccccc3)cn2n1,?,.,.,.,?,21µM*
COc1ccccc1N1CCN(c2ccc([N+](=O)[O-])cc2Cl)CC1,-3%,?,0,?,15µM*,12µM*
COc1cc2c(cc1OC)[C@H](C)N(CC1C(=O)O[C@@H]3C[C@@]4(C)CCC[C@H](C)[C@@]45OC5[C@H]13)CC2 (some centres undefined),6%,.,.,.,-26%[9.04 µM],?
COc1ccc(C2=NNC(=O)C2(C)Br)cc1 (centres undefined),45µM*,15%,0,5%,-19%,?
COc1ccccc1-c1noc(CCC(=O)Nc2ccccc2Cl)n1,?,4%,0,13%,-10%,-3%
Cc1ccc(OCCCC(=O)N(C)CC(=O)Nc2ccccc2Br)cc1,-4%,-12%,-55*,-16%,-13%,-18%
CC(=O)Cc1cc(O)c2ccccc2c1OC(=O)c1ccccc1,-15%,?,27,?,?,15µM*
COC(=O)[C@@]12C[C@@H](CC(=O)N3CCCC3)C(=O)N(Cc3ccc4c(c3)OCO4)C1=CCC(C)(C)C2,-3%,5%,-24,3%,?,?
COC(=O)C1=C(C)N(Cc2ccccc2)C(=NCc2ccc(OC)cc2)N[C@H]1c1cccc(F)c1,?,-20%,?,-17%,15µM*,16µM*
Cc1ccc(Cl)cc1N1CCN(C(=O)c2ccc3c(c2)N(Cc2ccccc2)CCS3)CC1,-10%,.,.,.,16µM*,23µM*
COc1cnc(-c2ccccn2)nc1Oc1ccc(F)cc1F,7%,2%,16,-12%,10µM*,3.7µM*
Cc1ccc2nc(-c3cccc(NS(C)(=O)=O)c3)cc(-c3ccccc3)c2c1,-19%,-2%,-100*,-22%,?,?
CN1CC2(Cc3c1ccc1ccccc31)C(=O)OC(C)(C)OC2=O,?,23µM*,0,?,?,?
Cc1cccc(CN2CCC(CNC(=O)c3cccc4c3SCCC4=O)CC2)c1,1%,.,.,.,.,.
O=S(=O)(c1ccc(Sc2nnnn2C2CC2)nc1)N1CCOCC1,3%,.,.,.,.,.
CC(OC(=O)c1cc(C2CC2)nn1-c1ccccc1)C(=O)Nc1ccc2c(c1)OCCO2 (centres undefined),-13%,.,.,.,.,.
CC(C(=O)O)N1CC2(CCC1=O)CCN(C(=O)CN1CCCC1)CC2 (centres undefined),9%,.,.,.,.,.
COc1cc(S(=O)(=O)Nc2ccc3ccccc3c2)ccc1NC(C)=O,-30%,.,.,.,.,.
COc1cccc(-c2nc(CCl)cs2)c1,-10%,-3%,?,-4%,21µM*,?
CN(C)CCNC(=O)c1cccc(-c2cnc3c(NC=O)cc(-c4ccccc4F)cn23)c1,-9%,?,-15,?,?,21µM*
CCCN(CCC)c1nc(C#N)nc(N(CCC)CCC)n1,1%,22%,-7,2%,?,?
COc1ccc(NC(=O)c2c(C)noc2-c2snnc2C)cc1,?,?,-5,?,?,21µM*
CN(CC(=O)NC(=O)NC1CC1)Cc1cccc(C#N)c1,-29%,.,.,.,.,.
Cc1ccc(C)c(N2CCN(C(=O)CCn3c(=O)[nH]c4ccccc4c3=O)CC2)c1,?,.,.,.,16µM*,12µM*
COCCN(Cc1ccccc1)C(=O)c1cccc(S(=O)(=O)N2CCN(c3ccccc3)CC2)c1,5%,-4%,-5,-2%,?,16µM*
O=C(NCCCN1CCN(c2ccccc2)CC1)c1ccc2nc(Cc3ccccc3)oc2c1,?,.,.,.,12µM*,8.2µM*
